# Assay outcomes from PubChem BioAssay.
# Tb PYK inh: T. brucei pyruvate kinase inhibition; Q57TT1; TbPYK enzyme, Kinase-Glo Plus ATP luminescence, 45 min; Potency, µM (titrated, usually from 76.8 µM), actives largely listed as inhibitors; hit rate 0.12% among 410,000; note: nearly all actives have a fitted effect of over 50% in size
#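 Quantitative HTS: titrated library compounds versus trypanosomal pyruvate kinase in TEA buffer (pH 7.2) containing KCl, MgCl2, BSA and Tween-20. Reactions were initiated with ADP, 130 uM final. Kinase-Glo Plus luminescence was read after 45 min at RT.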
# LmPK inhibitor: LmPK (Leishmania mexicana) enzyme inhibition; purified LmPK, Kinase-Glo ATP luminescence, 1 h; Potency, µM (titrated, usually from 57.5 µM), actives largely listed as inhibitors; hit rate 0.37% among 290,000
# Target sequence (Q27686 whole entry, looked up): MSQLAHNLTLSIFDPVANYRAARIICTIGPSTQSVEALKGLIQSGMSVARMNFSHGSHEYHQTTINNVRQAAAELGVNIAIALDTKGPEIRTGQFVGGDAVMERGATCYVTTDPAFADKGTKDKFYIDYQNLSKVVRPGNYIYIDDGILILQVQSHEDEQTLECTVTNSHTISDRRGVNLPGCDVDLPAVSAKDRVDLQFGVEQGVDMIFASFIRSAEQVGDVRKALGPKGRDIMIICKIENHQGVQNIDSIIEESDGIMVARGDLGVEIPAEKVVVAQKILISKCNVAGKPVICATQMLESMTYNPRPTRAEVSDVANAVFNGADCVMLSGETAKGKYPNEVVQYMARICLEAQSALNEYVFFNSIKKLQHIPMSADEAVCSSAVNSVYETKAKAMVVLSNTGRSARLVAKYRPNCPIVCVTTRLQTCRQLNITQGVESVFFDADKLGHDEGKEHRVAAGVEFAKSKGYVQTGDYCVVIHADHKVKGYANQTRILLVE
#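 ATP generated from ADP (0.1 mM) and PEP (0.5 mM) by 0.1 nM LmPK over 1 h at room temperature (pH 7.2 imidazole buffer) was detected by coupled luciferase luminescence. Values were normalized to uninhibited and no-enzyme wells.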
# RE007 growth inh: less growth of the S. pombe RE007 Vpr strain; hit rate 0.21% among 360,000; S. pombe RE007 Vpr strain, BacTiter-Glo ATP luminescence, 24 h; Potency, µM (doses to about 92.2 µM), most hits filed as inhibitors; active = well fitted falling curve with a large enough effect; inconclusive = small, poorly fitted or top-dose-only effect; inactive = no such curve, though single readings can be large or run the other way; note: nearly all actives have a fitted effect of over 50% in size
#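 Fission yeast strain RE007, carrying one chromosomally integrated HIV-1 vpr copy, was seeded at OD 0.01 in PMG+AL medium with 23 nL pinned compound. After 24 h at 30 °C and 99% humidity, viability was read by BacTiter-Glo luminescence.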
# AMA1 RON2 block: disrupts binding of P. falciparum AMA1 to RON2; Potency, µM (series often up to 58.2 µM), usual class: inhibitors; AID 720542; hit rate 0.2% among 360,000; AlphaScreen AMA1-biotinylated RON2 peptide binding; note: nearly all actives have a fitted effect of over 45% in size
#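 AMA1 (3D7) with his tag at 25 nM final met compounds first, then biotinylated RON2 peptide at 25 nM; detection used donor plus acceptor beads, 10 µg/mL apiece, read by AlphaScreen after 30 min at room temperature.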
# VACV Venus inh: inhibitors of vaccinia virus (Venus reporter) | Potency, µM (doses to about 36.5 µM), most hits filed as inhibitors | Vaccinia virus Venus reporter expression, fluorescence | hit rate 0.46% among 330,000 | AID 720580; calls by dose curve; tested in A549 cells; note: nearly all actives have a fitted effect of over 30% in size
# Vaccinia mCherry: vaccinia inhibition (mCherry reporter); Vaccinia virus mCherry reporter infection, fluorescence; hit rate 0.63% among 310,000; Potency, µM (series often up to 36.5 µM), hits mostly inhibitors; calls by dose curve; tested in A549 cells; note: nearly all actives have a fitted effect of over 35% in size
# Hits are given with their value; i = inactive; ? = inconclusive; nt = no result given; ! = not active in a repeat; [ ] = another dose, or the depositor's remark. This is a sample that favours compounds with a hit; in the whole collection about 1.3% have one here. Unless noted, calls come from the whole dose curve; as a rule, active = well fitted curve in the direction sought with a large enough effect; inconclusive = small, poorly fitted or top-dose-only effect, or another doubt; inactive = no such curve, though single readings can be large; an effect the other way counts as inactive or inconclusive.
SMILES,Tb PYK inh,LmPK inhibitor,RE007 growth inh,AMA1 RON2 block,VACV Venus inh,Vaccinia mCherry
O=C(CSc1ccc(-c2ccco2)nn1)c1ccc(F)cc1,20µM,i,i,i,i,i
CCN(CC)CCOC(=O)CCc1cccc2ccccc12,i,i,i,i,i,i
CCC1C/C(=C/c2ccco2)C(=O)/C(=C/c2ccco2)C1 (centres undefined),nt,i,nt,nt,nt,nt
CC1CCN(c2oc(-c3ccc(COc4ccc(Cl)cc4)o3)nc2C#N)CC1,i,nt,nt,nt,i,i
CN(C)c1ccc(C2CNC(c3ccc(Cl)c([N+](=O)[O-])c3)c3[nH]c4ccccc4c32)cc1 (centres undefined),i,i,i,20µM,nt,nt
Cc1nn(Cc2ccc(Cl)c(Cl)c2)c(C)c1NC(=O)c1cc(CC(C)C)on1,i,i,i,i,?,11.2µM
CCC(C)n1c(=O)c(C(=O)Nc2ccccc2S(N)(=O)=O)c(O)c2ccccc21 (centres undefined),i,i,i,i,?,13µM
CCN(CC(=O)Nc1c(F)cccc1F)C(=O)c1ccc2c(c1)NC(=O)C(C)S2 (centres undefined),i,nt,i,i,i,i
COc1cc(CNc2ccc3[nH]c(=O)[nH]c3c2)ccc1OCc1ccccc1F,i,i,i,i,?,?
Cc1sc2c3ccsc3ccc2[n+]1C,8.9µM,i,i,i,i,i
COc1ccc(OC)c(CNc2ncc(-c3cccc([N+](=O)[O-])c3)n2C)c1,i,i,i,14µM,nt,nt
CCOc1cc2nc(-c3ccc(OC)c(OC)c3)nc(N3CCOCC3)c2cc1OC,i,i,i,i,?,11µM
C/C=C(/C)C(=O)OC1CC(C)(C)C[C@H]2C3=CC[C@@H]4[C@@]5(C)CCC(O[C@@H]6O[C@@H](C(=O)O)[C@@H](O)C(O[C@@H]7OC[C@H](O)[C@@H](O)[C@@H]7O[C@@H]7OC(CO)C(O)[C@@H](O)[C@@H]7O)C6O[C@@H]6OC(CO)C(O)C(O)C6O)[C@@](C)(CO)[C@@H]5CC[C@]4(C)[C@]3(C)CC(O)[C@@]12CO (some centres undefined),i,nt,i,i,13µM,?
COc1ccc(-c2sc3ccccc3c2-c2ccc(OCCN3CCCCC3)cc2)cc1,i,nt,i,?,i,i
OC(c1ccc2c(c1)CN(Cc1ccc3nsnc3c1)CCO2)C1CCCCC1 (centres undefined),nt,nt,nt,nt,i,i
Clc1ccc(-c2cn3ccccc3n2)cc1,i,i,?,i,nt,nt
c1ccc2c(c1)CCCN2,nt,nt,nt,nt,i,i
CC1CCc2c(sc3nc(C4CC4)nc(N4CCN(C(=O)c5ccco5)CC4)c23)C1 (centres undefined),i,nt,i,i,?,14µM
CCOc1cc2nc(-c3ccc(OC)c(OC)c3)nc(N3CC(C)OC(C)C3)c2cc1OC (centres undefined),nt,i,nt,nt,nt,nt
CCN(Cc1ccncc1)Cc1ccc2c(c1)CN(C(=O)c1ccc(C)cc1)CCO2,nt,nt,nt,nt,i,i
CC/C(=C/c1ccccc1)c1cc(Oc2ccccc2)cc2oc3ccccc3c12,nt,nt,nt,nt,i,i
Cc1occc1C(=O)N/N=C/c1c(O)ccc2ccccc12,i,i,i,i,?,1.8µM
c1ccc([C@@H]2CO2)cc1,i,nt,i[18.4 µM],i,i,i
O=C1C=CC(=O)c2c(O)c(CO)c(CO)c(O)c21,?,nt,i,?,i,?
C[C@]12c3[nH]c4cc(-c5ccco5)ccc4c3CCN1C(=O)[C@@H](CC(=O)NCC13CC4CC(CC(C4)C1)C3)C[C@@H]2C(=O)N1CCOCC1,i,nt,i,?,10µM,?
SMILES,Tb PYK inh,LmPK inhibitor,RE007 growth inh,AMA1 RON2 block,VACV Venus inh,Vaccinia mCherry
CC(=NNC(=S)Nc1cccc(Cl)c1)c1ccccn1,i,nt,?,i,?,2.8µM
COc1ccc(OC)c(-c2c3cc(O)c(=O)cc-3oc3cc(O)c(O)cc23)c1,?,i,?,2µM,i,i
CN1Cc2c(N3CCOCC3)nc3sc(C(=O)c4ccc(Br)cc4)c(N)c3c2CC1(C)C,i,i,i,?,i,6.31µM
CC(C)(C)c1ccc(C(O)CCCN2CCC(C(O)(c3ccccc3)c3ccccc3)CC2)cc1 (centres undefined),i,i,i[18.4 µM],i,11µM,13µM
Cc1nc([N+](=O)[O-])c(Br)n1CC(=O)c1ccc(Br)cc1,i,i,i,i,nt,nt
O=C(C#Cc1cccc([N+](=O)[O-])c1)c1ccccc1,nt,i,nt,nt,nt,nt
CCOc1cccc2cc(-c3csc(NC(=O)CCC(=O)NCCCN4CCC(C)CC4)n3)c(=O)oc12,nt,i,nt,nt,nt,nt
COc1cc2c(cc1O)CCN[C@@]21CS[C@H]2c3c(OC(C)=O)c(C)c4c(c3C(COC1=O)N1C2C2c3c(cc(C)c(OC)c3O)CC([C@@H]1O)N2C)OCO4 (some centres undefined),i,nt,nt,nt,nt,nt
COc1ccc(C(=O)NCCN(C)C)c2nc3ccccc3cc12,i,nt,i,i,6.3µM,1µM
O=C(Nc1ccc(Cl)cc1)Nc1ccc(Cl)c(C(F)(F)F)c1,i,nt,nt,nt,nt,nt
CC(=O)Nc1cc(-c2cccnc2)cn2c(-c3cccc(C(F)(F)F)c3)cnc12,i,nt,i,i,13µM,10µM
CCOc1cc(CNc2cccc3ccccc23)cc(Br)c1OCC(=O)NC(C)(C)C,i,i,i,i,i,i
CC(C)(CO)NC(=O)c1cnn(-c2ncc3c(n2)-c2ccccc2CC3)c1C1CC1,nt,nt,nt,nt,i,i
CCC1CN(Cc2cccn2-c2ccccn2)Cc2cc(OC)ccc2O1 (centres undefined),nt,nt,nt,nt,i,i
CC1=NNC(=O)/C1=C\c1cn(-c2ccccc2)nc1-c1ccc(Cl)cc1,i,i,i,i,8.9µM,10µM
COc1ccc2c(c1)-c1nc(NC(=O)c3cc(Cl)ccc3OC)sc1CC2,i,nt,nt,nt,10µM,10µM
COc1cc(/C=N/NC(N)=S)cc(Br)c1OCc1ccccc1F,i,i,i,i,2.51µM,?
CN(CCO)C(=O)c1cn(C2CCN(Cc3c(F)cccc3Cl)CC2)nn1,nt,nt,nt,nt,i,i
COc1ccc2c(c1)CCc1cnc(-n3ncc(C(=O)NCCCc4ccncc4)c3C)nc1-2,nt,nt,nt,nt,i,?
CC(=O)OC1C(O)C(C)OC(OC2C(OC(=O)C3CCC4C(C3)OC3(CC(OC(=O)/C=C/c5ccccc5)C(C)CO3)C43CO3)OC(C)C(O)C2OC(C)=O)C1O (centres undefined),i,nt,?,i,0.32µM,?
COc1ccc(C(C)=O)c(Oc2cc(NN3CCCCC3)c([N+](=O)[O-])cc2[N+](=O)[O-])c1,i,i,i,i,3.16µM,?
CCOC(=O)CS(=O)(=O)c1nc(-c2ccccc2)cc(C(F)(F)F)n1,i,i,?,i,10µM,nt
COc1cccc(-n2c(-c3cccc(S(=O)(=O)N(C)C)c3)n[nH]c2=S)c1,7.1µM,i,i,i,i,i
COc1ccc(CCN2C(=O)C=CC2=O)cc1OC,?,nt,5.6µM,i,i,?
COc1cc2nc(CN3CC=C(c4ccccc4)CC3)[nH]c(=O)c2cc1OC,i,nt,i,i,?,5.6µM
SMILES,Tb PYK inh,LmPK inhibitor,RE007 growth inh,AMA1 RON2 block,VACV Venus inh,Vaccinia mCherry
CCOC(=O)Nc1ccc2c(c1)C(=NNC(N)=S)c1ccccc1-2,i,nt,i,i,16µM,11µM
CC(C)CC(NC(=O)CNC(=O)C(Cc1ccc(O)cc1)NC(=O)C(CO)NC(=O)C(Cc1c[nH]c2ccccc12)NC(=O)C(Cc1cnc[nH]1)NC(=O)C1CCC(=O)N1)C(=O)NC(CCCN=C(N)N)C(=O)N1CCCC1C(=O)NCC(N)=O (centres undefined),i,nt,nt,nt,nt,nt
O=C(O)C1Nc2c(Cl)cc(Cl)cc2C2C=CCC12 (centres undefined),i,i,i,14.1µM,i,i
S=C(Nc1ccc(Oc2ccccc2)cc1)NC1CCCCCC1,i,i,i,i[11.6 µM],?,?
Cc1cc(O)cc2c1C1CCC3(C)C(=O)CCC3C1C=C2 (centres undefined),i,nt,i,i,?,1.78µM
COc1ccc(C2(C(=O)NCC3Cc4cccc(-c5nc(C)cnc5C)c4O3)CCCC2)cc1 (centres undefined),nt,nt,nt,nt,i,i
O=C(N/N=C/c1ccccc1)c1[nH]ncc1Br,?,13µM,i,i,i,i
O=S(=O)(N[C@H]1C[C@@H](NS(=O)(=O)OCC(Cl)(Cl)Cl)C2CCCCC21)OCC(Cl)(Cl)Cl (some centres undefined),i,i,i,i,10µM,?
COc1cc2c(NC3CCN(C)CC3)nc(N3CCCN(C)CC3)nc2cc1OCCCCCC(N)=O,nt,nt,nt,nt,i,i
